GLP-1R agonist – agonists of human GLP-1 receptor; HEK293 GLP-1R CRE-luciferase, luminescence, 4-6 h; cells express a hypersensitive GLP-1R form; Potency, µM (doses to about 45.6 µM), for inactives: at the top dose activation, hits mostly activators; 0.007% of 380,000 active; AID 624172; note: % of control where 0% means no effect
IDH1 R132H inh – blocks human mutant IDH1 R132H enzyme; 0.093% of 390,000 active; Potency, µM (titrated, usually from 76.6 µM), without a hit: top-dose activity change, negative = inhibition, usual class: inhibitors; AID 602179; IDH1-R132H enzyme, NADPH consumption, diaphorase/resazurin fluorescence; O75874; note: % is set by controls: 0 for no effect and ±100 for the full control effect; nearly all actives have a fitted effect of over 65% in size
Target sequence (O75874 whole entry R132H, stated change not applied): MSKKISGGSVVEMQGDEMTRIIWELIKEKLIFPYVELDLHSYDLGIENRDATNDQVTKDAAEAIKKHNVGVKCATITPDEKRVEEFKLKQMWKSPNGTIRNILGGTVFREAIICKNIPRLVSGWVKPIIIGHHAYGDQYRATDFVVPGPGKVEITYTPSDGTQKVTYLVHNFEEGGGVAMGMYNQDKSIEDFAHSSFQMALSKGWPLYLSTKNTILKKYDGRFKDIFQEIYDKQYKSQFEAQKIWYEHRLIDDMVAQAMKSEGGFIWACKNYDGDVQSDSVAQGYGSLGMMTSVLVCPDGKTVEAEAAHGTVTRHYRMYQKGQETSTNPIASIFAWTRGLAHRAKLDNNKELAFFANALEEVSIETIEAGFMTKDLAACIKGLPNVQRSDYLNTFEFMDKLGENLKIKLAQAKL
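IDH1-R132H (0.5 ug/mL) preincubated 30 min with compound, then NADPH (0.016 mM) and alpha-KG (2 mM) added; 80 min at RT, pH 7.5. Remaining NADPH coupled via diaphorase/resazurin to fluorescence (540/590 nm); concentration-response curves normalized to no-enzyme control.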
TrxR1 inh – blocks rat thioredoxin reductase 1 | O89049 | recombinant rTrxR1, NADPH fluorescence consumption, selenite substrate | Potency, µM (highest dose often 114 µM), for inactives: at the highest dose activity change, negative = inhibition, most hits filed as inhibitors | 1% of 390,000 active | AID 588453; note: % is set by controls: 0 for no effect and ±100 for the full control effect; nearly all actives have a fitted effect of over 65% in size
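Rat TrxR1 (90 nM in the dispensed reagent) was pre-reduced with 400 uM NADPH for 5 min at room temperature, then incubated with compound for 15 min. After 400 uM selenite was added, NADPH fluorescence (Ex 340/Em 450 nm) was followed for 8 min.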
GLP1R inv ag – GLP-1 receptor (human) inverse agonism. HEK293 GLP-1R CRE-luciferase, luminescence, 24 h; GLP-1R form is constitutively active. P43220. Potency, µM (titrated, usually from 38.3 µM), for the others: at the highest dose activity change, negative = inhibition, actives largely listed as inhibitors. 1.6% of 410,000 active. AID 624417; note: % is set by controls: 0 for no effect and ±100 for the full control effect; nearly all actives have a fitted effect of over 55% in size
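qHTS in 1536-well format: reporter HEK293 cells expressing constitutive GLP-1R activity in DMEM + 10% Nu serum, 24 hr with compounds at 37 deg C, luminescence read after 12 min with detection reagent.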
TrxR1 substrate – substrates of rat thioredoxin reductase 1. 0.01% of 390,000 active. purified TrxR1 substrate turnover, NADPH consumption readout. Potency, µM (series often up to 114 µM), without a hit: at the highest dose activity change, negative = substrate turnover. AID 588456. O89049; note: % is set by controls: 0 for no effect and ±100 for the full control effect; nearly all actives have a fitted effect of over 50% in size
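Rat TrxR1, dispensed at 90 nM, was prereduced with 400 uM NADPH (final) for 5 min at ~22 deg C, then incubated with compound 15 min before 400 uM selenite. A first-read NADPH fluorescence drop versus no-compound background flagged substrates.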
HEK293 tox – cytotoxicity counter-screen for GLP-1 receptor inverse agonists; Potency, µM (highest dose often 38.3 µM), without a hit: at the top dose activity change, negative = inhibition, hits mostly inhibitors; HEK293 cAMP-luciferase reporter cells, luminescence, 24 h; 0.13% of 410,000 active;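 note: loss of luciferase light is scored as toxicity; % is set by controls: 0 for no effect and ±100 for the full control effect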
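Quantitative HTS format, 1536 wells, 200 cells/uL seeded. Compounds: 23 nL, 24 h, 37 °C. Detection: luciferase reagent, luminescence at 12 min RT; decreased signal taken as cytotoxic.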
* hit, by the source's call; ? = inconclusive; · = no result shown; [ ] = another dose, or the depositor's remark. Only some compounds are listed: those with a hit (about 2.7% of all), similar ones and a draw of the others. Calls come from the whole dose curve; as a rule, active = well fitted curve in the direction sought with a large enough effect; inconclusive = small, poorly fitted or top-dose-only effect, or another doubt; inactive = no such curve, though single readings can be large; an effect the other way counts as inactive or inconclusive. Potency is the fitted concentration of half-maximal effect.

SMILES | GLP-1R agonist | IDH1 R132H inh | TrxR1 inh | GLP1R inv ag | TrxR1 substrate | HEK293 tox
N#C/C(=N\Nc1ccc(Cl)cc1)C(N)=S | -6.0% | -1.2% | ? | ? | -10.7% | ?
CCOc1ccccc1NC(=O)CSc1nc2ccccc2c2nc(CCn3cncc3C)nn12 | · | 17.1% | 8.5%[57.1 µM] | ? | -4.9%[57.1 µM] | -10.9%
CCc1nnc2c3ccccc3nc(Nc3ccc(F)cc3C)n12 | · | -8.9% | 12.0% | 57.4% | 3.7% | 3.9%
Cc1ccc(/C=C/C(=O)NCC2COc3ccccc3O2)o1 (stereo unspecified) | 5.4% | -1.0% | 15.8µM* | -17.6% | 5.1% | -5.2%
O=C(Oc1ccc(Cl)c2cccnc12)c1cccnc1 | -2.5% | -1.7% | 12.7%[57.1 µM] | 3.16µM* | -3.5%[57.1 µM] | ?
Cc1ccc(CN(CC2CCCO2)C(=O)CN2C(=O)C(C(C)C)Oc3ccccc32)o1 (stereo unspecified) | 0.4% | 8.6% | 10µM* | 0.0% | -1.6% | -7.6%
CN(C)c1ccc(/C=C/c2sc3ccccc3[n+]2CCCCI)cc1 | · | · | ? | · | -9.8% | ·
CCC1CCCCN1S(=O)(=O)c1ccc2c(c1)CCN2C(=O)C1CCC1 (stereo unspecified) | 24.8% | 3.2% | 11.6% | ? | 1.8% | -17.2%
COc1ccccc1-c1cc(C(F)(F)F)nc(S(C)(=O)=O)n1 | ? | 2.5% | 35.5µM* | 0.0% | 4.9% | ?
C[C@@H](O[C@H]1OCCN(Cc2n[nH]c(=O)[nH]2)[C@@H]1c1ccc(F)cc1)c1cc(C(F)(F)F)cc(C(F)(F)F)c1 | 4.9% | · | · | · | · | ·
NC(=O)Nc1cccc2ccccc12 | 0.5% | 2.9% | -1.9%[57.1 µM] | 5.1% | 5.9%[57.1 µM] | -6.3%
Cc1cc(C)n(-c2nc(C)c(C)c(=O)n2CC(=O)Nc2cccc([N+](=O)[O-])c2)n1 | · | -5.0% | 0.0%[57.1 µM] | 13.2% | -7.0%[57.1 µM] | 5.5%
CNc1oc(-c2ccc(Cl)cc2)nc1C#N | 4.7% | 4.8% | 39.8µM* | 9.8% | 190.2% | 6.9%
COC(=O)CSc1[nH]c2ccc(Br)cc2c1[N+](=O)[O-] | 1.4% | 1.7% | 11.2µM* | 6.4% | 6.1%[57.1 µM] | 0.6%
O=C(Nc1nc(-c2ccc3c(c2)OCCO3)cs1)C1CC(=O)N(c2ccc3c(c2)OCCO3)C1 (stereo unspecified) | · | · | 12.6% | · | -7.0% | ·
Cc1ccc(/C=C/c2onc(C)c2S(=O)(=O)N2CCC(C(=O)NCC(C)c3ccccc3)CC2)cc1 (stereo unspecified) | 0.5% | -12.0% | 12.6%[57.1 µM] | -4.6% | -3.0%[57.1 µM] | 5.8%
CCC(C)n1c(SCC(=O)Nc2cc(C(C)(C)C)nn2-c2ccccc2)nc2ccccc2c1=O (stereo unspecified) | 11.8% | -9.1% | 25.7% | 11.2µM* | -3.7% | 0.0%
O=C(CNc1ccc(C(F)(F)F)cc1)Nc1cccc(S(=O)(=O)N2CCCCC2)c1 | -3.3% | 2.4% | · | 3.98µM* | · | -20.3%
COc1ccc(C)cc1NC(=O)CSc1nnc(-c2ccco2)n1N | 0.9% | -1.5% | -14.4% | 31.9% | -8.4% | 0.3%
CC1CN(c2ccc([N+](=O)[O-])c(NCCOc3ccc(Cl)cc3)c2)CC(C)N1 (stereo unspecified) | -0.9% | -1.1% | 29.7% | 10µM* | 5.6%[2.29 µM] | -10.2%
CN1CCN(C(c2ccc(F)cc2)c2sc3nc(-c4ccco4)nn3c2O)CC1 (stereo unspecified) | · | 5.2% | 7.6%[57.1 µM] | 14.7% | 2.6%[57.1 µM] | 2.4%
CC(C)(C)OC(=O)N1CCC(c2cc(=O)n3[nH]cc(C(=O)NC4CCCC4)c3n2)CC1 | 1.5% | -30.5% | -0.3% | 24.0% | 21.4% | 2.8%
COc1ccc(CSc2nc3ccncc3n2Cc2nc(-c3ccc(OC)c(OC)c3)oc2C)cc1 | · | -6.1% | 1.2% | 11.9% | 1.3% | 3.3%
O=C(CSc1nnc(-c2ccco2)c(-c2ccco2)n1)c1ccccc1 | 9.3% | -4.8% | 12.6µM* | 1.0% | -10.8% | -15.1%

Screening data: PubChem BioAssay, National Center for Advancing Translational Sciences (NCATS)
